This is part of a sample that, as a whole, favours compounds with a hit. Of some 83,000 tested, about 20% had one in any assay.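 Compound tested at a single concentration for 48 hours in 96-well plates; a percent growth value below 10 was scored as active.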 Values without a mark were called inactive. Activity calls are given as the source filed them.
Assays:
Assay in all cases: NCI-60 one-dose screen, 48 h (100 = growth as untreated, 0 = no growth, -100 = all killed)
Conditions in all cases: 10 µM unless noted
[1] = tested on: SK-MEL-2 melanoma
[2] = tested on: EKVX NSCLC
[3] = tested on: SN12C renal
[4] = tested on: UO-31 renal
[5] = tested on: TK-10 renal
[6] = tested on: ACHN renal
[7] = tested on: CAKI-1 renal
[8] = tested on: A498 renal
[9] = tested on: CCRF-CEM leukemia
[10] = tested on: MOLT-4 leukemia
[11] = tested on: SR leukemia
[12] = tested on: RPMI-8226 leukemia
[13] = tested on: OVCAR-8 ovarian
[14] = tested on: OVCAR-5 ovarian
[15] = tested on: OVCAR-4 ovarian
[16] = tested on: SK-OV-3 ovarian
[17] = tested on: IGROV1 ovarian
[18] = tested on: OVCAR-3 ovarian
[19] = tested on: HS 578T breast
[20] = tested on: NCI/ADR-RES ovarian

Compound | growth [1] | growth [2] | growth [3] | growth [4] | growth [5] | growth [6] | growth [7] | growth [8] | growth [9] | growth [10] | growth [11] | growth [12] | growth [13] | growth [14] | growth [15] | growth [16] | growth [17] | growth [18] | growth [19] | growth [20]
Cn1cc(-c2cc(N)n3nc(-c4cn(C)c5ncc(Br)cc45)cc3n2)c2cc(Br)cnc21 | 39.5% | 85.1% | 12.4% | 45.8% | -10.2% (active) | 1.23% (active) | 56.6% | 114% | 3.66% (active) | -54.3% (active) | -35.1% (active) | 5.51% (active) | 14.6% | 70% | -47.3% (active) | 104% | 43.5% | -68% (active) | 55.1% | 14.9%
CCOC(=O)COc1c(OC)c(OC)cc2oc(-c3cccc(C(=O)Nc4ccc(Cl)cc4)c3)cc(=O)c12 | 71.3% | 62.5% | 58.3% | 28.1% | 87.7% | 73.1% | 48.4% | 82.7% | 31.1% | 19.8% | 18.4% | 38.5% | 52% | 81.4% | 68.8% | 75.4% | 54.4% | 23.3% | 49.6% | 36.5%
Cc1ccc(C2=NN(c3nc(-c4cc5ccccc5oc4=O)cs3)C(c3ccc(C)cc3)C2)cc1 (stereo not given) | 104% | 93.6% | 104% | 68% | 163% | 102% | 88.2% | 127% | 101% | 98.5% | 102% | 98.6% | 106% | 126% | 99.1% | 80.3% | 104% | 109% | 101% | 101%
CCN1C(=O)/C(=N\N=C(/C)c2ccc3c(c2)Nc2ccccc2S3)c2cc(Cl)ccc21 | 70.8% | 40.1% | 58.9% | 56.6% | 72.1% | 24.6% | 48.1% | 60.1% | 50.8% | 37.4% | 60.8% | 48% | 68.1% | 83.7% | 41.6% | 108% | 69.9% | 55.6% | 80% | 68.8%
C=C1CCC2C3(C)COC(c4ccco4)OC3CCC2(C)C1CC(Sc1ccccc1)C1=CCOC1=O (stereo not given) | 80% | 105% | 21.4% | 51.8% | 123% | 70.3% | 88.2% | 137% | 0.425% (active) | 16.9% | 17.1% | 3.83% (active) | 4.17% (active) | 60.9% | 70.2% | 141% | 69.2% | 37% | 114% | -17.6% (active)
COc1ccc2[nH]cc(-c3nnc(N)nc3-c3c[nH]c4ncc(Br)cc34)c2c1 | 104% | 82.6% | 77.1% | 65.9% | 101% | 59% | 70% | 87.7% | 88.9% | 70.8% | 67.8% | 76.8% | 82.5% | 97.9% | 96.6% | 76.2% | 48.3% | 104% | 70.1% | 97.9%
Cc1ccc(C2CC(c3ccc(S(=O)(=O)NCCNc4nc(Nc5ccc(F)cc5)nc(N(C)C)n4)cc3)=Nc3c(N)nc(N)nc3N2)cc1 (stereo not given) | 76.9% | 62.7% | 74.2% | 67.4% | 96.5% | 61% | 76.9% | 89.2% | 18.4% | 4.77% (active) | -6.57% (active) | 6.3% (active) | 52% | 92.6% | 53.2% | 101% | 69.8% | 67.5% | 65.2% | 88.9%
CC12CC[C@@H]3[C@]4(C)COC(c5cn[nH]c5-c5ccc(Cl)cc5)O[C@@H]4CC[C@@]3(C)[C@@H]1CC(C1=CCOC1=O)O2 (stereo not given in full) | 29.7% | 36.1% | 48.5% | 21% | 35.3% | 33.8% | 49.8% | 85.6% | 32.8% | -16.8% (active) | 16.5% | 12% | 55.5% | 62.3% | 39.5% | 55% | 51% | 42.6% | 51% | 42.5%
COc1c(F)ccc(C(=O)Nc2ccc3nc(NC(=O)C4CCCN(S(=O)(=O)c5ccc(Cl)cc5)C4)sc3c2)c1F (stereo not given) | 88% | 85.1% | 82% | 62.9% | 103% | 86.7% | 68.9% | 96.4% | 85.5% | 38.8% | 44.8% | 53.8% | 97.2% | 97% | 86.2% | 97.2% | 72.9% | 92% | 60.2% | 74%
C#CCOc1cc(N(CC)CC)ccc1C(C(=O)NC(C)(C)C)N(C(=O)C1CCc2cc(F)ccc2O1)c1ccccc1F (stereo not given) | -39.4% (active) | 44.5% | 43.7% | 23.3% | 45% | 18.7% | 22.4% | 33.3% | 31.8% | 5.25% (active) | 16.3% | 18% | 31.7% | 57.7% | 43.4% | 39.6% | 54% | 33.1% | 68.7% | 42.5%
Cc1ccc(-c2nc(C#N)c(S(=O)(=O)N3CCN(S(=O)(=O)c4ccccc4)CC3)o2)cc1 | 48% | 63.1% | 3.58% (active) | -67.7% (active) | 81.2% | -36.9% (active) | 47% | 123% | -33.6% (active) | -20.5% (active) | -48.1% (active) | -24.5% (active) | 1.2% (active) | 19.5% | -1.2% (active) | 115% | -63.6% (active) | 1.2% (active) | 65.5% | 4.76% (active)
C=C1CCC2C3(C)COC(c4ccccc4)OC3CCC2(C)C1CC(Sc1ccccc1)C1=CCOC1=O (stereo not given) | 59.4% | 69.3% | 25.7% | 45.5% | 106% | 65.1% | 78.4% | 140% | -1.92% (active) | -14.3% (active) | 8.04% (active) | 3.18% (active) | 12.9% | 58.5% | 50.4% | 120% | 58% | 44% | 94.1% | -22.7% (active)
O=C(c1ccccc1)C(c1c[nH]c2ccccc12)c1c[nH]c2ccccc12 | 71.9% | 76.5% | 49% | 45% | 142% | 53.5% | 31.6% | 98.1% | 3.87% (active) | 16.5% | 7.54% (active) | 20.6% | 64.4% | 76.6% | 51.5% | 94.2% | 56% | 57.9% | 61% | 47.4%
Cn1cc(-c2cc3nc(-c4cn(C)c5ncc(Br)cc45)cc(N)n3n2)c2ccccc21 | -73.6% (active) | -44.2% (active) | -82.2% (active) | -36.3% (active) | -32.8% (active) | -45.9% (active) | 1.08% (active) | -24.3% (active) | -23.9% (active) | -42% (active) | -20.7% (active) | -2.62% (active) | -10.9% (active) | -49.5% (active) | 20% | -24% (active) | -23.8% (active) | -18.5% (active) | -19.7% (active) | -23.5% (active)
S=C(NCCc1ccccc1)Nc1ccc(OCc2nc3ccccc3[nH]2)cc1 | 121% | 101% | 96.8% | 84.3% | 112% | 104% | 87.3% | 111% | 96.7% | 100% | 95.7% | 101% | 102% | 105% | 108% | 99.4% | 113% | 112% | 109% | 110%
